PubChem BioAssay
Calls of active or inactive are those of the source.

Assays:
[1] = system: Plasmodium falciparum Sir2 (PF13_0152, Sir2A); experiment: Plasmodium falciparum Sir2A binding compounds – biochemical, small-molecule microarray, 635 nm fluorescence, primary screen (AID 1098); details: fluorescence 635 nm, higher = more signal;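 further: score merges spot fluorescence intensity with its signal-to-noise ratio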
[2] = probe aDKK1 binding to arrayed compounds – biochemical, biotinylated probe, 635/667 nm fluorescence, primary screen (AID 1099); details: small-molecule microarray, higher = more signal;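 further: score merges 667nm spot fluorescence with signal to noise across triplicate slides; reference of the scale not given here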
[3] = probe aCHRDL2 binding to arrayed compounds – biochemical, biotinylated probe, 635/667 nm fluorescence, primary screen (AID 1100); details: small-molecule microarray, higher = more signal
[4] = change in splice reporter luminescence, either direction, cell-based, HEK293, spliceosome inhibition project, primary screen (AID 1101); details: HEK293 splicing luciferase reporter, 24 h, higher = more signal, called active from +8 up or from −8 down;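 further: HEK293 cells carrying a splicing-competent luciferase reporter gene; test concentration not given here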
[5] = target: Fibroblast growth factor 10 (Homo sapiens) (UniProt O15520); experiment: compounds binding fibroblast growth factor 10 – biochemical, small-molecule microarray, 635 nm fluorescence, primary screen (AID 1102); details: FGF10 binding, fluorescence 635 nm, higher = more signal
Sequence of Fibroblast growth factor 10 (Homo sapiens) (O15520 whole entry, looked up): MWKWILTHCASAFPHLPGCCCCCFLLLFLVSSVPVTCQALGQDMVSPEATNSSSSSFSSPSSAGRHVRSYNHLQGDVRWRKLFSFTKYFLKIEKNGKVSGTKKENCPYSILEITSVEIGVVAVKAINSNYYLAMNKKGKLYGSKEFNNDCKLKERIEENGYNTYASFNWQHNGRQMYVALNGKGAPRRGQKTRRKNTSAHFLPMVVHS

[6] = system: glycogen synthase kinase-3 (GSK3A per assay name; protocol says GSK3B); experiment: compounds binding glycogen synthase kinase-3 – biochemical, small-molecule microarray, 635 nm fluorescence, GSK3A, primary screen (AID 1103); details: fluorescence 635 nm, higher = more signal; further: the record names both GSK3A and GSK3B
[7] = target: Epidermal growth factor receptor (Homo sapiens) (UniProt P00533); experiment: compounds binding epidermal growth factor receptor – biochemical, small-molecule microarray, 635 nm fluorescence, primary screen (AID 1104); details: EGFR binding, higher = more signal;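 further: score merges 667 nm emission intensity with spot signal to noise over triplicate slides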
Sequence of Epidermal growth factor receptor (Homo sapiens) (P00533 whole entry, looked up): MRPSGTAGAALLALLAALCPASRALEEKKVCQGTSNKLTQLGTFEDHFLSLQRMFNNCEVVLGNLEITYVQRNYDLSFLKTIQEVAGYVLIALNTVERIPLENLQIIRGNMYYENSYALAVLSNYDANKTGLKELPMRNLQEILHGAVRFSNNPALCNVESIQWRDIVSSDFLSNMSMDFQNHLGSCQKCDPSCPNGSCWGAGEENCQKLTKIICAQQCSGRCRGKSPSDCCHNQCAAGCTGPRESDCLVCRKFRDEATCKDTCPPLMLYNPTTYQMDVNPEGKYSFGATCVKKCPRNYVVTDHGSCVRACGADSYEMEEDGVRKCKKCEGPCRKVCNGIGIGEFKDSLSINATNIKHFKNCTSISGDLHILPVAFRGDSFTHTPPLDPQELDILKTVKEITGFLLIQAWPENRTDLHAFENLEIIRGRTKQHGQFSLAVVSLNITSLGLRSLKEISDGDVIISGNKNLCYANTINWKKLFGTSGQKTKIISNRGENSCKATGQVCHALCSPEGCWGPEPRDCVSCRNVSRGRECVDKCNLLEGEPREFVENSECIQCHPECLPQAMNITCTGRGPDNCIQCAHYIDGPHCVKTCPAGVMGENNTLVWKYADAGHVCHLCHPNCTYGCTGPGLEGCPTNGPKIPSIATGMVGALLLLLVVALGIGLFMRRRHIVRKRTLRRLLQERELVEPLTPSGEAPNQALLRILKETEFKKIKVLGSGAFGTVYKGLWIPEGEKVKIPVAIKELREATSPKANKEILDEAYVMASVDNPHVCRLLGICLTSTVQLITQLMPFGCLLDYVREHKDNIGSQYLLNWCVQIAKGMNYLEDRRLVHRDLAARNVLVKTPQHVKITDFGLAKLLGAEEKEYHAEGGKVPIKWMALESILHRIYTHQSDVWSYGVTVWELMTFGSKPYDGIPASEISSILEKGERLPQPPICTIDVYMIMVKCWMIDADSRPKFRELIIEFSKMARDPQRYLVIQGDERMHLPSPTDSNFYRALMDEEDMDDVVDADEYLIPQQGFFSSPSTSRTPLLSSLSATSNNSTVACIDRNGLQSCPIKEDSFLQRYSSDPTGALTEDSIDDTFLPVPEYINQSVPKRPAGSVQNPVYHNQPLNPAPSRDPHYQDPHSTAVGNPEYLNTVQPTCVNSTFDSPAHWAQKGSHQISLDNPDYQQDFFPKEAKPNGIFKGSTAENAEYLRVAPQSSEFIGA

[8] = target: Follistatin-related protein 3 (Homo sapiens) (UniProt O95633); experiment: compounds binding follistatin-related protein 3 – biochemical, small-molecule microarray, 635 nm fluorescence, primary screen (AID 1105); details: FSTL3 binding, higher = more signal;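 further: score merges emission near 667 nm and signal to noise per printed spot across three slides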
Sequence of Follistatin-related protein 3 (Homo sapiens) (O95633 whole entry, looked up): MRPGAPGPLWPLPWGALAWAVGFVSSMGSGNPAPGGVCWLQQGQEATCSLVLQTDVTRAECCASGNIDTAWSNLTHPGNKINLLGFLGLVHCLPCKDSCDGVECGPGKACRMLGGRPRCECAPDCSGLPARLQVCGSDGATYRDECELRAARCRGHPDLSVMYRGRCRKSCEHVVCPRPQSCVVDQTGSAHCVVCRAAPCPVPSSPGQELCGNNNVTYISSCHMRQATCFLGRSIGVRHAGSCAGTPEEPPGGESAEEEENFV

[9] = target: Dickkopf-related protein 1 (Homo sapiens) (UniProt O94907); experiment: small molecules binding DKK1 protein – biochemical, small-molecule microarray, 635 nm fluorescence scan, primary screen (AID 1106); details: higher = more signal;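 further: score merges emission near 667 nm with signal to noise over three replicate slides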
Sequence of Dickkopf-related protein 1 (Homo sapiens) (O94907 whole entry, looked up): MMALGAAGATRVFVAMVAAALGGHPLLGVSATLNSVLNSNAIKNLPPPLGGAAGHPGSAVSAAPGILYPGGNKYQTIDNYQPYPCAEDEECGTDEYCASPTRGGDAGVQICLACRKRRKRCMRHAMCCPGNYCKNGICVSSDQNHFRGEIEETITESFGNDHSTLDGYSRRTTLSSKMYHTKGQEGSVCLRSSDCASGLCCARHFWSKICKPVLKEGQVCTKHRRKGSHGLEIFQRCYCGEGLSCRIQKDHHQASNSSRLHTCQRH

[10] = system: Inhibin beta A chain (activin A); experiment: small molecules binding activin A – biochemical, small-molecule microarray, 635 nm fluorescence scan, primary screen (AID 1107); details: INHBA, higher = more signal;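 further: mouse activin A protein probed at 4.33 µg/mL on printed slides; score merges bound-protein fluorescence near 667 nm with spot signal-to-noise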

SMILES	composite z-score [1]	composite z-score [2]	composite z-score [3]	z-score [4]	composite z-score [5]	composite z-score [6]	composite z-score [7]	composite z-score [8]	composite z-score [9]	composite z-score [10]
C=CC[C@@H]1C=C[C@H](ON=C2C[C@@H](O)[C@@H](O)[C@@H]3[C@@H]4C(=O)N(CC)C(=O)[C@@H]4CC[C@@H]23)[C@@H](CO)O1	-0.487	-0.428	-0.562	-1.2 (inactive)	0.156	-0.653	-0.0239	-0.339	0.106	0.535
COC(=O)[C@H](C)NC(=O)CCC1CC(OC(=O)NCCc2ccc(F)cc2)CC2(CCCC(COC(=O)NCC3CCCCC3)O2)O1 (stereo not given in full)	0.662	-0.262	-0.446	-0.863 (inactive)	0.938	1.23	0.501	1.08	0.678	0.0532
O=C1C=C[C@@H](O)[C@@H]2[C@@H]3C(=O)N(Cc4ccccc4)C(=O)[C@@H]3CC[C@@H]12	0.295	-0.262	-0.684	-0.71 (inactive)	0.659	0.653	0.552	0.353	0.232	0.181
COC(=O)[C@H](C)NC(=O)CCC1CC(OC(=O)NCCc2ccc(F)cc2)CC2(CCCC(COC(=O)NCc3ccccc3)O2)O1 (stereo not given in full)	0.768	-0.128	-0.37	-0.114 (inactive)	0.834	1.28	0.462	1.29	0.477	0.0384
O=C1C2=CC[C@H]3C(=O)N(c4ccc(F)cc4F)C(=O)[C@H]3[C@H]2[C@H](O)[C@@H]2O[C@H]12	0.305	-0.378	-0.778	-0.35 (inactive)	0.472	0.578	0.347	0.453	0.658	-0.172
C=CC[C@@H]1C=C[C@H](ON=C(C)CCN2CCCCc3nc(C)c(C)cc32)[C@@H](CO)O1	1.14	-0.406	-0.804	-0.102 (inactive)	0.497	1.29	1.51	1.43	1.63	1.5
COC(=O)CC=C[C@@H](C)[C@@H](C=NOC[C@@H](C)[C@H](OCc1ccccc1)C(C)C)NS(=O)(=O)c1ccc(C)cc1	-0.196	-0.439	-0.75	-0.21 (inactive)	-0.714	-1.15	-0.0573	-0.888	0.0424	0.168
COCOc1ccc(Br)cc1C(=O)C=Cc1ccc2c(c1)OCO2	-0.0162	-0.304	-0.662	-0.838 (inactive)	0.59	-0.207	0.524	0.679	0.665	1.22
